Measured values taken from PubChem BioAssay (NCATS).
Inconclusive results are not listed. The source made the active and inactive calls. The call rests on the fitted dose curve; in most records, active means well fitted curve in the direction sought with a large enough effect; inconclusive means small, poorly fitted or top-dose-only effect, or another doubt; inactive means no such curve, though single readings can be large; an effect the other way counts as inactive or inconclusive.

Assays:
[1] = target: Calcium and integrin-binding protein 1 (Homo sapiens) (UniProt Q99828); experiment: Primary qHTS for Identification of Calcium Integrin Binding Protein 1 (CIB1) Competitor (AID 1508620); conditions: CIB1-GST / FITC-alphaIIb peptide fluorescence polarization; series mostly up to 57.7 µM;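 further: GST tagged CIB1 binding a fluorescein labelled alphaIIb integrin peptide tracer; top concentration of the series differs between compounds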
How it was run: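 CIB1-GST (1 uM final) and compound incubated 15 min at room temperature before adding FITC-alphaIIb peptide tracer (100 nM final). Competition for binding read by fluorescence polarization (ex 480, em 540) after another 15 min at room temperature.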

[2] = Primary qHTS for inhibitors of nuclear receptor binding SET domain protein 2 (NSD2) in an isogenic RCH-ACV NSD2 p.E1099K mutant (9B) (AID 1645876); conditions: RCH-ACV NSD2 E1099K (9B) viability, CellTiter-Glo, 72 h; series mostly up to 44.9 µM; further: nearly all actives have a fitted effect of over 70% in size
[3] = Primary qHTS for inhibitors of nuclear receptor binding SET domain protein 2 (NSD2) in an RCH-ACV wild type WT cells (2C) (AID 1645877); conditions: RCH-ACV (leukaemia line) NSD2 WT (2C) viability, CellTiter-Glo, 72 h; series mostly up to 44.9 µM; further: nearly all actives have a fitted effect of over 70% in size

Measured: Potency

Calcium and integrin-binding protein 1 (Homo sapiens), sequence (Q99828 whole entry, looked up): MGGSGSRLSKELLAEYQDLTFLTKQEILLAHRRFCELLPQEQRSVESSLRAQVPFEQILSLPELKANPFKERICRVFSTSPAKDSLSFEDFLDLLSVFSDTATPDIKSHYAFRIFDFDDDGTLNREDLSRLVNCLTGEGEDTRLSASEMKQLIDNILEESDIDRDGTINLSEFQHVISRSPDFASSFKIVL

CC(=O)O[C@@H]1[C@H](OC(C)=O)C[C@@]2(C)C(CC[C@@H](C)[C@]23Cc2c(O)cc4c(c2O3)CN([C@@H](CCC(=O)O)C(=O)O)C4=O)C1(C)C (some centres undefined)
inactive: all assays above

COc1cc(/C=C/C(=O)OC[C@H]2O[C@@H](OC3CC(C)=C(C(=O)O)C(C)(C)C3)[C@H](O)[C@@H](O)[C@@H]2O)cc(OC)c1O (some centres undefined)
inactive: all assays above

CC(CCc1ccc(O)cc1)O[C@@H]1O[C@H](CO[C@@H]2OC(CO)[C@H](O)[C@H]2O)[C@@H](O)[C@H](O)[C@H]1O (some centres undefined)
inactive: all assays above

CC1=CCC[C@@H]2[C@](CCc3ccoc3)(C(=O)O)[C@H](C)CC[C@@]12C
inactive: all assays above

C=C1[C@H](OC(C)=O)[C@H]2[C@@H](OC(=O)c3ccccc3)[C@@H](C)C[C@]2(O)[C@@H](OC(C)=O)[C@H](C)/C=C/C(C)(C)C(=O)[C@H](OC(C)=O)[C@H]1OC(C)=O
inactive: all assays above

C/C(=C\CCC(C)CCO)C(=O)OC[C@H]1O[C@@H](O[C@@H]2OC=C(C(=O)O)[C@H]3CC[C@](C)(O)[C@@H]23)C(O)[C@@H](O)C1O (some centres undefined)
inactive: all assays above

C/C=C(/C)C(=O)OC1C2OC2C2(CO2)C2C3OC(=O)C(C)C3CCC12C (centres undefined)
inactive: all assays above

COc1cc(O)cc(O[C@@H]2O[C@H](CO)[C@@H](O[C@@H]3OC[C@](O)(CO)[C@H]3O)[C@H](O)[C@H]2O)c1OC
inactive: all assays above
